High-throughput results deposited in PubChem BioAssay by National Center for Advancing Translational Sciences (NCATS).
LDHA inh: qHTS assay for inhibitors of human lactate dehydrogenase; L-lactate dehydrogenase A chain (Homo sapiens), P00338; purified LDHA, NADH/diaphorase-resazurin fluorescence; stronger effect = lower value; activity change, % (values are at about 110 or 230 µM); hit rate 0.15% among 480,000; AID 1347041, 2019; in the data active = activity change below about -30%; inconclusive = mostly about -25% to -30%;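 note: plate controls were DMSO wells for no effect and wells without enzyme for full effect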
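Resorufin fluorescence (ex540/em590), read at 0 and 20 min after diaphorase/resazurin addition, reports the NADH left after a 5 min room-temperature reaction of 2 nM human LDH5 with 0.06 mM NADH and 0.2 mM pyruvate.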
VP16 counter: VP16 counterscreen qHTS for inhibitors of ROR gamma transcriptional activity. Drosophila S2 Gal4-VP16 UAS-luciferase, luminescence, 20 h. Potency, µM (highest dose often 53.6 µM), inactives show top-dose activity, negative = inhibition, actives largely listed as inhibitors. hit rate 3.5% among 310,000. AID 2546, 2010;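 note: Gal4-VP16 expression switched on by copper sulfate through the metallothionein promoter; potency is the fitted concentration of half-maximal effect; nearly all actives have a fitted effect of over 50% in size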
RORg inh: qHTS for inhibitors of ROR gamma transcriptional activity; Nuclear receptor ROR-gamma (Mus musculus), P51450; Drosophila S2 Gal4-RORgamma UAS-luciferase reporter, 20 h; Potency, µM (highest dose often 53.6 µM), inactives show top-dose activity change, negative = inhibition, actives largely listed as inhibitors; hit rate 5.4% among 310,000; AID 2551, 2010; note: potency is the fitted concentration of half-maximal effect; nearly all actives have a fitted effect of over 60% in size
Target sequence (P51450 whole entry, looked up, the tested form may be a part): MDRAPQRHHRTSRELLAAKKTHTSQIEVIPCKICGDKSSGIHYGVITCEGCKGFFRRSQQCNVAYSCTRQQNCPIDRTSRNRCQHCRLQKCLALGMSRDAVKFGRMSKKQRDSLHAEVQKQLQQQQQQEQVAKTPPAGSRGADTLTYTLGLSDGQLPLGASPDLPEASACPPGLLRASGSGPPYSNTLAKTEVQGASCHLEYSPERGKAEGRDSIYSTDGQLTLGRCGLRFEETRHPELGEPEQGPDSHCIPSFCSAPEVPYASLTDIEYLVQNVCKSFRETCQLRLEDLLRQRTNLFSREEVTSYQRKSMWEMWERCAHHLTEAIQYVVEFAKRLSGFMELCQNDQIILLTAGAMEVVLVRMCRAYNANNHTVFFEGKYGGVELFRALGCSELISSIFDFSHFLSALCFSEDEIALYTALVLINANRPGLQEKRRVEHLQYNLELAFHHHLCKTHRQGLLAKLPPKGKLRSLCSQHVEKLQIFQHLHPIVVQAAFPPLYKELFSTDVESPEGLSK
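Luminescence from a UAS-regulated Photinus luciferase reporter in stably transfected Drosophila Schneider cells is measured; decreased signal marks ROR gamma inhibition. Fusion expression is induced by 700 uM copper sulfate for 20 hr.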
DT40 TDP1 no CPT: qHTS for Inhibitors of human tyrosyl-DNA phosphodiesterase 1 (TDP1): qHTS in cells in absence of CPT; Potency, µM (highest dose often 46.2 µM), inactives show at the top dose activity change, negative = growth inhibition, actives largely listed as inhibitors; hit rate 15% among 420,000; AID 686978, 2013; DT40 Tdp1-/- hTDP1 cells, no CPT, ATP luminescence, 48 h; note: potency is the fitted concentration of half-maximal effect; nearly all actives have a fitted effect of over 55% in size
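DT40 Tdp1-/-;hTDP1 cells, no CPT (DMSO vehicle only), 400 cells/well; compounds pin-transferred; ≥48 hr, 37 °C; CellTiter-Glo 30 min RT dark, luminescence read.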
DT40 TDP1 CPT: qHTS for Inhibitors of human tyrosyl-DNA phosphodiesterase 1 (TDP1): qHTS in cells in presence of CPT. chicken DT40 Tdp1-/-;hTDP1 cells + 20 nM CPT, ATP luminescence, 48 h. hit rate 12% among 420,000. Potency, µM (top dose mostly 46.2 µM), for inactives: at the top dose activity change, negative = growth inhibition, most hits filed as inhibitors; note: potency is the fitted concentration of half-maximal effect; nearly all actives have a fitted effect of over 55% in size
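Cell growth measured by CellTiter-Glo luminescence after a minimum 48 h, 37 C compound exposure with 20 nM CPT in Tdp1-knockout DT40 cells stably expressing hTDP1, seeded 400/well; qHTS titration format.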
IL1B secr inh: qHTS for Inhibitors of Inflammasome Signaling: IL-1-beta AlphaLISA Primary Screen; THP-1 LPS/ATP IL-1B secretion, AlphaLISA, 16 h; stronger effect = lower value; activity change, % at 57.5 µM; hit rate 4.7% among 360,000; AID 743279, 2014; in the data active = activity change below about -50%; inconclusive = mostly about -30% to -49%
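THP-1 cells pretreated 1 hr with compounds (up to 57.5 uM final), then stimulated with LPS (250 ng/mL final) plus ATP (1.25 mM final); secreted IL-1B measured by AlphaLISA after 16 hr, decreased signal indicating inhibition.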
Starred values were filed as active, the others as inactive; ? = inconclusive; . = not tested or not shown; ! = a repeat was not active; [ ] = remark or other dose. Most compounds without a hit are left out; they make up all but 18% or so of the library. Unless noted, calls come from the whole dose curve; as a rule, active = well fitted curve in the direction sought with a large enough effect; inconclusive = small, poorly fitted or top-dose-only effect, or another doubt; inactive = no such curve, though single readings can be large; an effect the other way counts as inactive or inconclusive. Unless noted, % is set by controls: 0 for no effect and ±100 for the full control effect.

SMILES	LDHA inh	VP16 counter	RORg inh	DT40 TDP1 no CPT	DT40 TDP1 CPT	IL1B secr inh
O=C(Cc1ccc(Cl)cc1)N/N=C/c1ccc(O)c(O)c1	9	.	.	13µM*	?	14
O=C(C1=C(c2ccccc2)C(=O)c2ccccc2C1=O)c1ccccc1	45	11µM*	11µM*	2.9µM*	2.1µM*	-104*
C=C1CCC2[C@](C)(CO)[C@H](O)CC[C@@]2(C)[C@@H]1C/C=C1\C(=O)OC[C@H]1O (stereo partly drawn)	-4	.	.	4.6µM*	3.7µM*	-88*
COc1ccc(N(CC(=O)Nc2cc(C)ccc2C)S(=O)(=O)c2c(C)noc2C)cc1	-5	-1%	31%	-27%	?	45
CC1=CC(C)(C)N2C(=O)C3(SCC(=O)N3c3ccc(O)cc3)c3cc(C)cc1c32 (stereo not drawn)	0	-18%	-31%	-1%	-5%	36
COc1ccc(NC(=O)C(c2ccncc2)n2c(=O)c(-c3ccccc3)nc3ccccc32)cc1 (stereo not drawn)	1	.	.	?	?	-56*
CCOc1ccc(CNC(=O)Cn2c(=O)c3cccn3c3ccc(F)cc32)cc1	-4	.	.	-12%	-3%	.
Cc1cc(-c2ccnc(-n3ncc(C(=O)NCC4COCCO4)c3C3CC3)n2)c(C)s1 (stereo not drawn)	.	.	.	6.5µM*	9.2µM*	.
COc1ccc(-n2cc(-c3ccccc3)[n+]3c2CCCCC3)cc1	-7	?	4%	1.2µM*	5.8µM*	?
CC1CCC2(CC1)N=C(c1cccc(F)c1)C(=S)N2 (stereo not drawn)	1	.	.	.	.	.
CC(C)C1N(c2ccccc2)C(N)=C(C#N)C1(C#N)C#N (stereo not drawn)	1	0%	10%	23µM*	?	-14
Nc1nccnc1C(=O)Nc1ccccn1	13	.	.	.	.	.
CCN(CCNC(=O)c1cc2ccccc2oc1=O)c1cccc(C)c1	11	.	.	.	.	.
O=C(O)c1ccc(NC(NC(=O)c2ccco2)C(=O)c2ccccc2)cc1 (stereo not drawn)	12	.	.	.	.	.
CCCCNC(=O)CCn1c(=O)c2cccn2c2ccc(F)cc21	-3	-2%	25%	?	?	-4
Cc1cccc(C(=O)OCC(=O)N2CCC(c3ccccc3)=N2)c1O	-5	.	.	-25%	7%	-8
Cc1cc(C(=O)COC(=O)c2nccnc2N)c(C)n1CCc1ccccc1	15	.	.	.	.	.
COc1ccc(N(CC(=O)N2CCN(c3ccccc3)CC2)S(=O)(=O)c2c(C)noc2C)cc1	3	-6%	0%	?	?	-14
COc1ccc(O)c(C(=O)c2cnn(C(=O)c3cccc(N(C)C)c3)c2)c1	5	.	.	18µM*	18µM*	-24
Cc1cn2c(/C=C/C(=O)c3ccc(S(=O)(=O)N(C)C)cc3)c(C)nc2s1	12	.	.	.	.	.
CN(C)S(=O)(=O)N1CCN(CC(O)COc2ccc(-c3ccccc3)cc2)CC1 (stereo not drawn)	-8	-1%	-3%[1.91 µM]	12µM*	21µM*	?
CSc1cccc(NC(=O)C(C)SC)c1 (stereo not drawn)	-20	.	.	.	.	.
Cc1cc2n(n1)C(c1ccccc1)CC(c1ccc(Br)cc1)=N2 (stereo not drawn)	4	-8%	32%	?	16µM*	?
CCOC(=O)N(NC(=O)C(O)(c1ccccc1)c1ccccc1)c1ccccc1	-7	-4%	-9%	26µM*	-19%	-6
O=C(Nc1ccc(Cl)cc1)c1ccc(S(=O)(=O)N2CCOCC2)cc1	-7	-3%	49%	?	?	7
SMILES	LDHA inh	VP16 counter	RORg inh	DT40 TDP1 no CPT	DT40 TDP1 CPT	IL1B secr inh
COC(=O)CCNC(=O)C(c1ccccc1)c1ccccc1	4	.	.	.	.	.
O=C(O)/C=C/c1ccc2ccccc2n1	-7	-5%	44%	-27%	?	-71*
CCOC(=O)c1sc(NC(=O)c2c(-c3ccccc3)c(-c3ccccc3)nn(C)c2=O)nc1C	-1	.	.	16µM*	?	.
Cc1ccc(-n2nnc3c(SCC(=O)NCC4CCCO4)ncnc32)cc1 (stereo not drawn)	-2	?	-34%	12µM*	21µM*	-56*
COc1ccc2c(C)c(CCC(=O)Nc3ccc(C)cc3O)c(=O)oc2c1	15	.	.	.	.	.
Cc1oc(-c2ccccc2)nc1C(=O)NC1CCCCC1	-2	.	.	.	.	.
CC(=O)c1sc(NC(=O)c2ccc3c(c2)OCO3)nc1C	-4	-6%	-19%	6%	-21%	-21
COC1=C(C)C(=O)C2=C(C1=O)C1C3CC4=C(C(=O)C(OC)=C(C)C4=O)C(CNC(=O)C(C)=O)N3C(C#N)C(C2)N1C (stereo not drawn)	44	.	.	0.026µM*	0.041µM*	-99*
CCOC(=O)c1ccc(N2CCN(c3cccc(OC)c3)CC2)c(NC(=O)Nc2ccc(OCC)cc2)c1	13	.	.	-23%	?	.
COc1ccc(NC(=O)N2CCN(Cc3nc(-c4cccc(C(F)(F)F)c4)no3)CC2)cc1	-1	.	.	.	.	.
Cc1ccc(C)c2[nH]c(=O)c(CN(CC3CCCO3)C(=O)NC3CCCCC3)cc12 (stereo not drawn)	3	-1%	1%	?	23µM*	-26
Cc1ccc(Cl)cc1-n1ncc2c(N3CCCCCC3)ncnc21	-2	.	.	8.2µM*	5.8µM*	.
Cc1cc(C)nc(Nc2nc(C)c3ccccc3n2)n1	0	.	.	.	.	.
Cc1ccc(Nc2nc(CSc3nnc(-c4cccnc4)n3-c3ccccc3F)cs2)cc1	-3	-10%	4µM*	-29%	-9%	11
Cc1ccc(SCCn2cc(S(=O)(=O)N3CCCC3)ccc2=O)cc1	14	.	.	.	.	.
N#C/C(=C\c1c(Oc2ccc(F)cc2)nc2ccccn2c1=O)c1nc2ccccc2s1	3	.	.	12µM*	?	.
OCCNc1nc(N2CCCCC2)nc2ccccc12	-2	3%	-3%	-14%	-5%	12
O=c1[nH]c(C2CCN(S(=O)(=O)c3ccc(C(F)(F)F)cc3)CC2)nc2c1nnn2Cc1ccc(F)cc1	2	-17%	?	?	?	-57*
Cc1cc(C)c(C2=Nn3c(C)nnc3SC2C)cc1C (stereo not drawn)	-3	-16%	?	12µM*	18µM*	26
Cc1ccccc1OCC(=O)NCC(=O)OCc1ccc2ccccc2c1	-4	.	.	16µM*	?	.
Cn1ncc(N=Cc2c(O)ccc3ccccc23)c1C(=O)Nc1cccc(Cl)c1	31	12%	-33%	23µM*	?	18
CCc1cc2c(C)cc(=O)oc2cc1OCC(=O)c1ccc(OC)cc1	-2	.	.	.	.	.
CCOC(=O)c1c(C)[nH]c(C(=O)N2CCc3cc(OC)c(OC)cc3C2)c1C	-3	.	.	16µM*	10µM*	-61*
O=C(NC1CCCc2ccccc21)c1cn2ccccc2n1 (stereo not drawn)	-3	9%	34%	?	-11%	13
COc1ccc(Nc2sc(C(=O)c3ccccc3)c(N)c2C(=O)Nc2cc(C)ccc2C)c(OC)c1	-2	.	.	?	?	.
